The results in this text go back to PubChem BioAssay (EPA / NIEHS).

Structures are written as SMILES. Inconclusive results are not listed. Calls of active or inactive are those of the source. The calls were made as follows: active = hit-call score of the fitted dose curve at least 0.9, where 1 is the maximum; inconclusive = response in the unintended direction; inactive = score below 0.9.

Oxysterols receptor LXR-alpha (Homo sapiens), sequence (Q13133 whole entry, looked up, the tested form may be a part): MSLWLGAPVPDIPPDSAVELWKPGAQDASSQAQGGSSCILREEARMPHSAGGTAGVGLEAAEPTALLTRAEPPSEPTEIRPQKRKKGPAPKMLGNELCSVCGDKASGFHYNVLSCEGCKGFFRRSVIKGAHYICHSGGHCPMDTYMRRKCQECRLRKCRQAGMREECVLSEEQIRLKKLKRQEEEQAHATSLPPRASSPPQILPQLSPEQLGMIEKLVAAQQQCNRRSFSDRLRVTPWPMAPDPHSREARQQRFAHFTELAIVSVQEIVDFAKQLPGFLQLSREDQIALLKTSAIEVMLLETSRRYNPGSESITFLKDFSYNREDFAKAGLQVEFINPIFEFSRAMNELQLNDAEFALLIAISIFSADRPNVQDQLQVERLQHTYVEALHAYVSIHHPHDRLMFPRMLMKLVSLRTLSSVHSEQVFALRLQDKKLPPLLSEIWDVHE
Hepatocyte nuclear factor 4-alpha (Homo sapiens), sequence (P41235 whole entry, looked up, the tested form may be a part): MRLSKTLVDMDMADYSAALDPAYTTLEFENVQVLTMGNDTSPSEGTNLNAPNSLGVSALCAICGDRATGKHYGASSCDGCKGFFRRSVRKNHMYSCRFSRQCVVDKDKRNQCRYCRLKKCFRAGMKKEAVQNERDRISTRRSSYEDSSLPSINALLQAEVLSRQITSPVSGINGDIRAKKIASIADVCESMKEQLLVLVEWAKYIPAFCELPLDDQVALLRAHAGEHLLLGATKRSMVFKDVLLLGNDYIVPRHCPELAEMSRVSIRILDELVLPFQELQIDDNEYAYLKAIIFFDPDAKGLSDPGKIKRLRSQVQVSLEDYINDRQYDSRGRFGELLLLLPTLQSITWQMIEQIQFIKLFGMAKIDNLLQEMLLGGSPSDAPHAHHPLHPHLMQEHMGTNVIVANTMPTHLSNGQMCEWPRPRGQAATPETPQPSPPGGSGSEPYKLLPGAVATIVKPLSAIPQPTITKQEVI
Oxysterols receptor LXR-beta (Homo sapiens), sequence (P55055 whole entry, looked up, the tested form may be a part): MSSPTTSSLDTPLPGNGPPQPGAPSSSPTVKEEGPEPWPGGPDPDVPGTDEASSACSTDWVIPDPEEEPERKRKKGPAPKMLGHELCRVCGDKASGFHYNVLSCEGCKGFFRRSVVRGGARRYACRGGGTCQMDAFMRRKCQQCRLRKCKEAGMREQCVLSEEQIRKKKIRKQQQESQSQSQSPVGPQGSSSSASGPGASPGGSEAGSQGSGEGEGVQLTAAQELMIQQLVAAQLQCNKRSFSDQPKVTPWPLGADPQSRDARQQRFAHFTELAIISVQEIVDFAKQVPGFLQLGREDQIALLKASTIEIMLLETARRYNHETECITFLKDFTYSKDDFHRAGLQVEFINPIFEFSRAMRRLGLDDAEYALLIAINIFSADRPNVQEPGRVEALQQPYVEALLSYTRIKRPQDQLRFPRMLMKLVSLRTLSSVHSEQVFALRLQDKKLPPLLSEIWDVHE

The first assay has as its target Oxysterols receptor LXR-alpha (Homo sapiens) (UniProt Q13133). The assay is described as follows: ATG_LXRa_TRANS: Attagene TRANS-FACTORIAL HepG2 Assay for human Liver X Receptor alpha (LXRa) (AID 2282980). Particulars: HepG2 Attagene TRANS reporter, LXRa transactivation. The method in brief: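 In this multiplexed TRANS system, compounds act on HepG2 cells carrying GAL4-UAS reporter units and a receptor-GAL4 fusion for 24 h. Induced reporter RNA is amplified, fluorescently labelled and sized by capillary electrophoresis, with DMSO as baseline.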
For `CC(C)(C)OOC(C)(C)CCC(C)(C)OOC(C)(C)C`, the result was inactive.

With `OCCOCCO`, the compound was classed as inactive.

Regarding `[O-][Cl+]O`, the outcome was inactive.

`COc1cc(C=O)cc2c1[C@H](COC(N)=O)[C@]1(OC(C)=O)ON2C[C@H]2[C@@H]1N2C(C)=O`: the compound was called inactive.

`COC(=O)c1ccccc1N`: the result was inactive.

As to `O=Cc1ccco1`, the outcome was inactive.

Consider `CCN(CC)N=O`, for which the result was inactive.

On to `CCC12COCN1COC2`, for which the outcome was inactive.

The next assay concerns the target Oxysterols receptor LXR-beta (Homo sapiens) (UniProt P55055). The assay is described as follows: ATG_LXRb_TRANS: Attagene TRANS-FACTORIAL HepG2 Assay for human Liver X Receptor beta (LXRb) (AID 2282981). Particulars: HepG2 Attagene TRANS GAL4-LXRb reporter, mRNA. In short, it runs like this: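 Gain-of-signal mRNA reporter endpoint, DMSO as negative control. Transiently transfected HepG2 cells carrying the NR-Gal4 chimera and GAL4-UAS reporter units were treated 24 h; transcripts quantified by RT-PCR and capillary electrophoresis fluorescence.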
For the compound `O=C1CCCO1`, the result was inactive.

For `CC(O)CCO` (stereo not drawn), the call was inactive.

Regarding `C1=Cc2cccc3cccc1c23`, the outcome was inactive.

Consider `CCCCC(CC)COC(=O)c1ccc(C(=O)OCC(CC)CCCC)c(C(=O)OCC(CC)CCCC)c1` (stereo not drawn), for which the outcome was inactive.

With `COC(=O)Nc1nc2ccccc2[nH]1`, the outcome was inactive.

In the case of `Clc1ccc(Cl)c(Cl)c1`, the compound was classed as inactive.

For `CC(C)(C)OOC(=O)c1ccccc1`, the call was inactive.

For `CCN(CC)CCO`, the compound was classed as inactive.

As for `C[N+](C)(C)CC1CO1` (stereo not drawn), the result was inactive.

Take `OCCOCCO`: the result was inactive.

On to `OCCCBr`, for which the outcome was inactive.

For `CCC12COCN1COC2`, the result was inactive.

Another assay deals with Hepatocyte nuclear factor 4-alpha (Homo sapiens) (UniProt P41235). The assay can be described thus: ATG_HNF4a_TRANS: Attagene TRANS-FACTORIAL HepG2 Assay for human Hepatocyte Nuclear Factor 4 alpha (HNF4a) (AID 2282982). The following applies: HepG2 HNF4a transactivation reporter, mRNA readout. In short, it runs like this:
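Gain-of-signal mRNA induction, relative to DMSO vehicle, was read after 24 h compound treatment of HepG2 cells bearing transfected GAL4-UAS reporters. Detection used RT-PCR, 6-FAM primer extension and capillary electrophoresis.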
On to `O=C1CCCO1`, for which the result was inactive.

Turning to `CC(O)CCO` (stereo not drawn), the call was inactive.

For the compound `C1=Cc2cccc3cccc1c23`, the compound was classed as inactive.

Consider `COC(=O)Nc1nc2ccccc2[nH]1`, for which the compound was called inactive.

Turning to `Clc1ccc(Cl)c(Cl)c1`, the call was inactive.

For `OCCOCCO`, the compound was called inactive.

Turning to `OCCCBr`, the outcome was inactive.

As to `[O-][Cl+]O`, the result was inactive.

As for `Nc1cc(Cl)cc(C(=O)O)c1Cl`, the compound was called inactive.

Take `COc1cc(C=O)cc2c1[C@H](COC(N)=O)[C@]1(OC(C)=O)ON2C[C@H]2[C@@H]1N2C(C)=O`: the compound was called inactive.

On to `O=Cc1ccco1`, for which the compound was classed as inactive.

On to `ClC1=C(Cl)[C@]2(Cl)[C@H]3[C@H]([C@@H]4C=C[C@H]3C4)[C@@]1(Cl)C2(Cl)Cl`, for which the call was inactive.

`CCC12COCN1COC2`: the compound was classed as inactive.

Test system in another assay: not listed separately
The assay can be described thus: ATG_M_06_TRANS: Attagene TRANS-FACTORIAL HepG2 Assay for M06 Transcription Factor (Internal Marker) (AID 2282983). The following applies: HepG2 Attagene TRANS M06 internal marker reporter. In short, it runs like this: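 Internal-marker background readout from a multiplexed TRANS reporter system in HepG2; 24 h dosing; mRNA induction quantified by RT-PCR plus capillary electrophoresis fluorescence; DMSO as negative control and baseline.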
Turning to `O=C1CCCO1`, the compound was classed as inactive.

Consider `N#CC(Br)(Br)C(N)=O`, for which the compound was classed as inactive.

With `CC(C)(C)OOC(C)(C)CCC(C)(C)OOC(C)(C)C`, the call was inactive.

On to `CC(O)CCO` (stereo not drawn), for which the outcome was inactive.

Regarding `Cc1ccc([N+](=O)[O-])cc1`, the outcome was inactive.

For the compound `C1=Cc2cccc3cccc1c23`, the outcome was inactive.

On to `CCCCC(CC)COC(=O)c1ccc(C(=O)OCC(CC)CCCC)c(C(=O)OCC(CC)CCCC)c1` (stereo not drawn), for which the compound was classed as inactive.

Turning to `COC(=O)Nc1nc2ccccc2[nH]1`, the call was inactive.

Consider `Cc1ccc(N)c(N)c1`, for which the compound was classed as inactive.

Consider `Clc1ccc(Cl)c(Cl)c1`, for which the outcome was inactive.

Consider `CC(C)(C)OOC(=O)c1ccccc1`, for which the compound was called inactive.

For the compound `CCN(CC)CCO`, the result was inactive.

As to `OCCCBr`, the call was inactive.

As to `[O-][Cl+]O`, the call was inactive.

Take `Nc1cc(Cl)cc(C(=O)O)c1Cl`: the call was inactive.

As for `COc1cc(C=O)cc2c1[C@H](COC(N)=O)[C@]1(OC(C)=O)ON2C[C@H]2[C@@H]1N2C(C)=O`, the outcome was inactive.

Take `CCN(CC)N=O`: the result was inactive.

As for `Cc1ccc(N=C=O)cc1N=C=O`, the compound was called inactive.

Regarding `c1ccc2c(c1)-c1cccc3cccc-2c13`, the compound was called inactive.

Consider `CCOc1cccc(C2(N3CCN(c4ccccc4)CC3)CCC(C)CC2)c1` (stereo not drawn), for which the compound was called inactive.
